Measured values from PubChem BioAssay (EPA / NIEHS).
Active and inactive are the calls of the source. How the source made its calls: active means hit-call score of the fitted dose curve at least 0.9, where 1 is the maximum; inactive means score below 0.9.

Assay: BSK_SAg_SRB: Viability Assessment in the BioMAP Diversity Plus: SAg Assay (AID 2283096);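 further: cells read one day after compound addition; hits may be either gain or loss of signal compared with DMSO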
Conditions: primary human HUVEC with PBMC
In short: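 SRB absorbance at 560 nm served as the viability read-out. Cells (HUVEC plus peripheral blood mononuclear cells) were TCA-fixed and stained 24 h post-dosing; activity fitted in both directions against DMSO controls.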
In the case of `CCCCCCCCCCCCCCCO`, the AC50 is reported as 34.6 µM (active). With `O=c1n(CC2CO2)c(=O)n(CC2CO2)c(=O)n1CC1CO1` (centres undefined) the AC50 was 17.5 µM (active). For `CC(=O)OC[C@H]1O[C@@](COC(C)=O)(O[C@H]2O[C@H](COC(C)=O)[C@@H](OC(C)=O)[C@H](OC(C)=O)[C@H]2OC(C)=O)[C@@H](OC(C)=O)[C@@H]1OC(C)=O`, the outcome was “inactive”. With `CCn1nc(Cc2ccccc2)cc1C1CCN(C[C@H]2C[C@H](N(C)[C@@H](C(=O)O)C(C)C)C[C@@H]2c2cccc(F)c2)CC1` the outcome was “inactive”. With `CC1(C)C(=O)N(Br)C(=O)N1Br` the outcome was “inactive”. For `CCCCC(CC)COC(=O)CCCCCCCCC(=O)OCC(CC)CCCC` (centres undefined), the outcome was “inactive”. In the case of `Clc1nc(Cl)c(Cl)c(Cl)c1Cl`, the outcome is reported as “inactive”. In the case of `CCCCCCCCCCCCc1ccccc1`, the outcome is reported as “inactive”. In the case of `COC(=O)c1ccccc1O`, the outcome is reported as “inactive”. For `Cc1ccc(O)cc1`, the outcome was “inactive”. For `CC(C)CCO`, the outcome was “inactive”. In the case of `CC(C)=CCC/C(C)=C/CO`, the outcome is reported as “inactive”. For `CC(C)CCCCCCOC(=O)c1ccc(C(=O)OCCCCCCC(C)C)c(C(=O)OCCCCCCC(C)C)c1`, the outcome was “inactive”. With `C1=CCCC=CCCC=CCC1` the outcome was “inactive”. In the case of `CC[C@H]1OC(=O)[C@H](C)[C@@H](O[C@H]2C[C@@](C)(OC)[C@@H](O)[C@H](C)O2)[C@H](C)[C@@H](O[C@@H]2O[C@H](C)C[C@H](N(C)C)[C@H]2O)[C@](C)(O)C[C@@H](C)C(=O)[C@H](C)[C@@H](O)[C@]1(C)O`, the outcome is reported as “inactive”. With `O=C(O)CCN(C1(C(=O)NO)CCCC1)S(=O)(=O)c1ccc(Oc2ccc(F)cc2)cc1` the outcome was “inactive”. With `CC/C(=C\C(=N/O)C(N)=O)C(C)[N+](=O)[O-]` (centres undefined) the outcome was “inactive”. In the case of `C=CC(=C)CCC=C(C)C`, the outcome is reported as “inactive”. In the case of `Cc1ccc(S(=O)(=O)O)cc1C`, the outcome is reported as “inactive”. With `CCCN(C1CCN(C(=O)C2CCNCC2)CC1)[C@@H]1CCc2ccc(OC)cc2C1` the outcome was “inactive”. In the case of `COCCOCCOCCOC`, the outcome is reported as “inactive”. In the case of `CCCCCCCCO`, the outcome is reported as “inactive”. In the case of `CCC(C)(C)C(=O)O[C@H]1C[C@@H](C)C=C2C=C[C@H](C)[C@H](CC[C@@H]3C[C@@H](O)CC(=O)O3)[C@H]21`, the AC50 is reported as 1.32 µM (active). In the case of `C1N2CN3CN1CN(C2)C3`, the outcome is reported as “inactive”. For `CC(=O)c1ccc2c(c1)[C@H](NC(=O)c1ccc(F)cc1)[C@@H](O)C(C)(C)O2`, the outcome was “inactive”. In the case of `COC(=O)CC(=O)OC`, the outcome is reported as “inactive”. In the case of `O=C(CCCCCCCCc1cccnc1)N1CCC(C=C(c2ccccc2)c2ccccc2)CC1`, the AC50 is reported as 12.7 µM (active). For `Cn1cnc([N+](=O)[O-])c1Sc1ncnc2nc[nH]c12`, the outcome was “inactive”. In the case of `O=C1OC(=O)C2C3C=CC(C3)C12` (centres undefined), the outcome is reported as “inactive”.
